Several values for one entry are separate records, joined by “and”; a condition that tells them apart may be missing. Identical values can stand only once. The panel holds about 83,000 compounds, 20% with a hit somewhere; the sample as a whole holds those more often.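 Each cell line was grown in a 96-well plate and treated with one concentration of compound for 48 hours. Values below 10 were considered active.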 Activity calls are given as the source filed them.

In the first experiment the test system is MOLT-4 leukemia. The experiment is described as follows: NCI-60 one-dose screen, 48 h (100 = growth as untreated, 0 = no growth, -100 = all killed). The note with it: 4.75 µM. How it is done: Growth inhibition of the MOLT-4 human tumor cell line is measured as a screen for anti-cancer activity. Cells are grown in 96 well plates and exposed to the test compound for 48 hours. Compounds are tested at a single concentration, which is 10^-5 M for most compounds. The reported endpoint is percent growth (GI% or GIPRCNT), where numbers from 0 - 100% represent growth inhibition, and numbers from -100% - 0 represent cell death. For example, a value of 40 represents 60% growth inhibition. A value of 0 means no net growth occurred over the course of the experiment. A value of -40 indicates 40% of cells at the beginning of the experiment died by the end of the experiment. A value of -100 means all cells are dead at the end of the experiment.
NCI-60 Human Tumor Cell Lines Screen was performed using the standard one-dose NCI protocol, which is described in more detail at https://dtp.cancer.gov/discovery_development/nci-60/default.htm.
Compounds with GIPRCNT values below 10 were considered active. Activity score was based on GIPRCNT using the following formula: […]
Score is 0 for GIPRCNT values of 100 or above, 50 for GIPRCNT values of 0, and 100 for GIPRCNT values of -100.
For `CC(=O)OCC1OC([S-])C(OC(C)=O)C(OC(C)=O)C1OC(C)=O.[Au+].c1ccc(CN2[CH-]N(Cc3ccccc3)C(c3ccccc3)=C2c2ccccc2)cc1`, the growth is 3.9% (active).

Still in this experiment, the particulars now being: 10 µM.
Regarding `O=C(O)CCCc1ccc(N(CCCl)CCCl)cc1`, the growth is 73.4% (inactive) and 35.5% (inactive). Still for that read-out and setting: with `CC(=O)OCC1OC([S-])C(OC(C)=O)C(OC(C)=O)C1OC(C)=O.[Au+].c1ccc(CN2[CH-]N(Cc3ccccc3)C(c3ccccc3)=C2c2ccccc2)cc1` the figure was 13.5% (inactive).

The experiment is the same for the next values; noted with them: 10 µM unless noted.
Turning to `COC(=O)C12C3C4C1C1C2C3C41NC(=O)c1csc([C@@H](C[C@H](C(C)C)N(C)C(=O)[C@@H](NC(=O)[C@H]2CCCCN2C)C2CC2)OC(C)=O)n1` (stereo not given in full), the growth was 19.2% (inactive). Same read-out and setting: with `Cc1nc2ccccc2c(=O)n1-c1ccccc1F` the figure was 96.9% (inactive); with `C[C@]12CC[C@H](O)C[C@@H]1CC[C@@H]1[C@@H]2CC[C@]2(C)OC(=O)CC[C@@H]12`, 113% (inactive). On the same count and under the same terms, with `Cc1cc[c-]cc1.Fc1c[c-]c(-c2ccccn2)c(F)c1.N#CCC[PH+](CCC#N)c1ccccc1.[Pt+2]` the figure was 5.29% (active); with `Cc1ccccc1-n1c(/C=C\c2ccccn2)nc2ccccc2c1=O`, 32.7% (inactive). The same measure, in the same setting: with `O=[N+]([O-])c1ccc2scc3c4ccccc4nc-3c2c1` the figure was -11.7% (active).

Take `CN(C)c1ccc([N+](=O)[O-])c([N+](=O)[O-])c1`: the growth is 107% (inactive) and 100% (inactive). On the same count and under the same terms, with `O=[N+]([O-])c1ccc(P(=O)(O)O)cc1` the figure was 102% (inactive); with `O=C(O)C(O)c1ccc(Cl)cc1` (stereo not given), 113% (inactive); with `O=C(O)c1ccccc1N(CCO)CCCl`, 98.3% (inactive). The same measure, in the same setting: with `O=C1CCCCC1CN1CCCCC1` (stereo not given) the figure was 116% (inactive); with `O=C(O)C(Br)CBr` (stereo not given), 87.7% (inactive).

`CO/N=C1\CC[C@]2(C)[C@H]3CC[C@]4(C)C(=O)CC[C@H]4[C@@H]3C[C@@H]3SC(N)=N[C@@]32C1`: the growth is 86.1% (inactive). Same read-out and setting: with `CCOC(=O)P(=O)(OCC)OCC` the figure was 100% (inactive); with `N#CCN(CC#N)[N+](=O)[O-]`, 114% (inactive). In the case of `CO[C@@H]([CH2][Hg][O]C(=O)c1ccccc1)[C@@H]([CH2][Hg][O]C(=O)c1ccccc1)OC`, the growth was 27.4% (inactive). Same read-out and setting: with `COc1cc2c(cc1OC)-c1c3c(cc4c1[C@@H](C2)N(C)CC4)OCO3` the figure was 11.9% (inactive). As to `CC/C(=C(\c1ccc(OCCN2CCOCC2)cc1)c1ccc(OC(=O)Cc2ccccc2)cc1)c1ccc(Cl)cc1`, the growth is 96.7% (inactive). On to `O=C1C=C(N2CC2)c2ccccc2C1=O`, for which the growth was 5.2% (active). As to `CSc1cc(/C=C(\C)[C@@H]2C[C@@H]3O[C@]3(C)CCC[C@H](C)[C@H](O)[C@@H](C)C(=O)C(C)(C)[C@@H](O)CC(=O)O2)n(CCNC(=O)OC(C)(C)C)n1`, the growth was 42.7% (inactive). Still for that read-out and setting: with `N#CC(NC(=O)CCl)=C(Cl)Cl` the figure was -33.6% (active).

Consider `Cc1c2ccncc2c(C)c2c1[nH]c1ccccc12`, for which the growth is -24.4% (active). The same measure, in the same setting: with `CN(C)c1ccc(C=C2C(=O)NC(=O)NC2=O)cc1` the figure was 98.7% (inactive); with `O=c1[nH]c(=O)n(Cl)c(=O)n1Cl`, 113% (inactive) and 104% (inactive); with `CC[C@H](C)[C@H](NC(=O)[C@H]1CCCCN1C)C(=O)N(C)[C@H](C[C@@H](OC(C)=O)c1cccc(C(=O)N[C@@H](Cc2ccccc2)C[C@H](C)C(=O)OC)n1)C(C)C`, 13.6% (inactive).

For `O=C=Nc1ccc(Br)cc1`, the growth was 111% (inactive). Same read-out and setting: with `COC(=O)C1=CCCN(C)C1` the figure was 105% (inactive) and 97.6% (inactive); with `N#CCc1ccc(CC#N)cc1`, 99.9% (inactive).

As for `c1ccc2c(c1)sc1ccccc12`, the growth is 104% (inactive). Still for that read-out and setting: with `O=C1CN2CCC1CC2` the figure was 100% (inactive); with `C[C@]12CCC(=O)C[C@@H]1CC[C@@H]1[C@@H]2CC[C@]2(C)[C@@H](OC(=O)N(CCCl)N=O)CC[C@@H]12`, 13.3% (inactive); with `O=CC1(c2ccccc2)CCN(Cc2ccccc2)CC1`, 99.4% (inactive). Still for that read-out and setting: with `CC[C@@H](C)C(=O)O[C@H]1[C@H](O)[C@H]2[C@@H](CN3C[C@@H](C)CC[C@H]3[C@@]2(C)O)[C@@H]2C[C@]34O[C@]5(O)[C@@H](OC(=O)[C@@](C)(O)CC)CC[C@@]3(C)[C@@H]5[C@@H](OC(C)=O)[C@@H](OC(C)=O)[C@H]4[C@@]21O` the figure was 87.3% (inactive); with `C[C@]12CCc3sc(Nc4ccc(OC(F)(F)F)cc4)nc3C1=CC[C@@H]1[C@@H]2CC[C@]2(C)C(=O)CC[C@@H]12`, 4.15% (active); with `O=[N+]([O-])c1cc(Cl)c(Cl)cc1Cl`, 102% (inactive) and 103% (inactive). As to `OCCNC1CCCCC1`, the growth was 89.2% (inactive).

Staying with this experiment, now noted: 75 µM.
Turning to `O=C(O)CCCc1ccc(N(CCCl)CCCl)cc1`, the growth was 6.72% (active).

The values are drawn from PubChem BioAssay (NCI).
